± gives the standard deviation of the averaged measurements. Whole data set: some 25,000 sequences, median “ln(normalized median fluorescence intensity)” near 8.9, cut for the highest 2% near 10. The entries come from a sample that favours the highest values as a whole.
Tested on: PfAP2-LT AP2 domain (GST-tagged)
Assay: gcPBM binding intensity (ln(normalized median fluorescence intensity)); higher = stronger DNA binding
Procedure, shortened: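 Binding of GST-tagged P. falciparum DNA-binding domains, expressed in E. coli and used at about 25 μg on average, was carried out for 1 h in 1× PBS containing 1% milk, 0.2 mg/ml BSA, 0.5% salmon testes DNA and 0.03% Triton X-100. The target was an Agilent 4 × 180k array of primer-extended double-stranded 36-bp intergenic genomic probes plus negative controls, read with Alexa488 anti-GST antibody at 488 nm. Binding intensity is the highest Masliner-normalised natural-log median intensity across replicate spots of either probe orientation.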

Sequence	gcPBM binding intensity (ln)
GTAAAAAAAGAGCACACACACAAAAACACCCACAAA [CACACA_site1292]	10.3 ± 0.23
ATATTGGAATAAATTTGTACATATATATATTATTCA [XGTACX_site916]	8.7 ± 0.44
ATAAAATCTTAATCAACAAACAAACAAAAAAAAAAT [CACACA_negctrl_site1161]	8.77 ± 0.48
AATTAACAAAAACACACACACACACCGACAAAAAAA [CACACA_site4444]	10.1 ± 0.23
TTAAAAAAAAGACACACACACATACACATATTTATA [CACACA_site7535]	9.94 ± 0.35
ATCAAATAATAGCAAACACACAAAAAATAAAAAAAA [CACACA_site4146]	9.04 ± 0.47
AAGTAAAATAAGTATACACACATAAATATGTAAATA [CACACA_site6467]	9.29 ± 0.4
ATATACATATTCTTGTGTACATAAAAATTTATATAT [XGTACX_site8726]	8.74 ± 0.35
TAAATAAGCACATACACACATACATACATACATAAA [CACACA_site4017]	9.44 ± 0.38
CATATAAATAAACACACACACACATATATATATATA [CACACA_site5309]	10.06 ± 0.064
AAGACACAAAAACACACACACATACATACATACATA [CACACA_site454]	9.99 ± 0.31
CATACACAGAAACACACACACATATATACATATATA [CACACA_site1094]	9.98 ± 0.24
GATAATTACGGACACACACACACACGCACAACTAAA [CACACA_site7254]	10.215 ± 0.0071
TATTTTTATATATAATCACACATTGGAATGTTCTAA [CACACA_site5540]	8.67 ± 0.44
TTAACAAATAAACACACACACACACCCAAAAAAAAA [CACACA_site8068]	10.3 ± 0.2
CATACACAAGAAAATTCACACACACCCATATATATA [CACACA_site9288]	9.87 ± 0.23
ATATAACTTTTAAAAGCATGCAAATATTTACTCAAT [TGCATGCA_site396]	8.78 ± 0.45
TATATATATAAACACACACACACATATATATATATT [CACACA_site8814]	9.84 ± 0.014
AGAAAAAAAAAACACACACACACACCCTCAATATAA [CACACA_site39]	10.1 ± 0.11
AACAAATTAATTCTAGTGCAGGACGTATTTGTGTAC [GTGCAC_site9907]	8.88 ± 0.36
TGCATATACTCAAGCACACATATATATATATATATA [CACACA_site4733]	9.76 ± 0.13
TATTTATATTTATATACACACATACATATTTATATT [CACACA_site6535]	9.1 ± 0.4
TTTTTTATGATTAACACACACACAAAAAAAAAAAAA [CACACA_site4130]	9.03 ± 0.32

Sequence	gcPBM binding intensity (ln)
ATAATATGAAAACACACACACACACCCAAAAAAAAA [CACACA_site2011]	10.1 ± 0.15
GTAGACTGAAACCACACACACATATATAAATATATT [CACACA_site6433]	9.68 ± 0.38
TACACAAGCGGACACACACACATATATATATATATA [CACACA_site4832]	10.415 ± 0.0071
ATAAGAAGAAGAAAAACACACATATGTAAATATATA [CACACA_site3138]	9.09 ± 0.54
AAAACAAACCCATTTACACACATAAATAAATCAATT [CACACA_site6126]	9.38 ± 0.3
ATAACAATTATTTGTCGACACACGTATATGTTATTT [CACACA_site1766]	9.41 ± 0.38
GTTAATATTTTTGGGGGTACTTAAAAAAAAAAAAAA [XGTACX_site1477]	8.525 ± 0.021
TCCTGTTGAGAATGGCGTACATATAAATATTATATA [XGTACX_site1841]	8.55 ± 0.42
GGTAAGTACGACTTGACACACATACCCATATATATA [CACACA_site4837]	9.2 ± 0.55
CTTGTCATTTTGCACACACACATGTATAGGTTATTA [CACACA_site7431]	9.67 ± 0.16
TATACGCATATATACACACACATATATATATATATA [CACACA_site3416]	10.1 ± 0.11
ATGTATAATATTTTCACACACAAGAAAAAAGAAAAG [CACACA_site3591]	9.27 ± 0.36
TAAAAAATAAAAATTGCACACTAAAAAATTACGCAC [CACACA_site9129]	8.76 ± 0.41
TAAACAGACATATAAACACACATATAAACCGACATA [CACACA_site2478]	9.4 ± 0.48
AGCAGACACCAACACACACACATATATATATATATA [CACACA_site337]	10.4 ± 0.13
TTTATATATAAATAATGTACAAAAAATTTTAAAAAG [XGTACX_site7990]	8.39 ± 0.39
AAAGGATATGGACACACACACACATATATATATATA [CACACA_site8686]	10.5 ± 0.15
CACAAACAAAGACACACACACACACGCACAAAAATG [CACACA_site7193]	10.3 ± 0.21
AAGAAAATAGGGTTCATAGGATTATACTTTTGGAAT [TGCATGCA_negctrl_site80]	8.59 ± 0.54
CAATCAAATAGACACACACACACCTAAACATAAAAG [CACACA_site7322]	10.2 ± 0.4
TGTAATAAATAGTACACACACACATATTTATATATC [CACACA_site6770]	9.72 ± 0.23
CGAGCAAGACGGGGTGCACACAAACTAATATGCCGA [CACACA_site7936]	9.55 ± 0.5
TACATAAATTAAAACACACACACACCCAAAAAAAAA [CACACA_site2261]	9.9 ± 0.22

Sequence	gcPBM binding intensity (ln)
AATATAAATAAAAACACACACAATGGTACCTATATA [CACACA_site7688]	9.3 ± 0.39
ATATATATATATATATGTACATATTTCTCCATTTTT [XGTACX_site2869]	9.61 ± 0.39
TTATATTATATATATATTATATATATGTATGCATAA [TGCATGCA_negctrl_site481]	8.72 ± 0.2
ATGTAGAGTAATAGTTGTACAAGGTGTATATCTCAT [XGTACX_site6370]	9.29 ± 0.57
TCCTTTTCTTAATTTAAAAAATATAAAAAAAACGAA [CACACA_negctrl_site1821]	7.94 ± 0.34
GACACCCATAAATATACACACGCACAACACAAAATA [CACACA_site8944]	9.46 ± 0.38
AAAATAATAATAGGCACACATATATATATATATATA [CACACA_site2058]	9.99 ± 0.21
TAATATTTCGCACTGTGTACTGAAATATTTATATCG [XGTACX_site516]	8.76 ± 0.36
ATACAAATTGTTTAAAGTACAAATTACACCTCTTAA [XGTACX_site6888]	8.62 ± 0.44
AATAAAAAGGAACACACACACACACGGATATAAATA [CACACA_site7658]	10.3 ± 0.37
TACACCCAGAAATGCACACACATATATATATATATA [CACACA_site5289]	10.26 ± 0.071
CACGCGCCCGGACACACACACACACCCATATATATA [CACACA_site5251]	10.2 ± 0.57
GTATATATATACCATTGTACTTTCGTAAAAATATTT [XGTACX_site4846]	8.8 ± 0.4
CATACTCACCAACACACACACACACCCATATAGAAT [CACACA_site592]	10.2 ± 0.28
TTAATACCCGGACACACACACACAAAATAAAATACA [CACACA_site4296]	9.85 ± 0.27
AAAAAATCAAAACACACACACACACTAGAAAAAAAA [CACACA_site4909]	10.1 ± 0.49
GAATATTAAACAAACACACACACATATATATATATA [CACACA_site3382]	10.1 ± 0.2
ATATATCAAAATAATTGTACAAATTTTATATAATTT [XGTACX_site7249]	8.53 ± 0.47
ATTATATTTATGTTGGTGCATTATACATGAAATTTA	8.68 ± 0.4
AGATTATAAAATTCTACACACATATATACCTATATA [CACACA_site5848]	9.04 ± 0.42
TATATTATTTATATTTGTACACAGCGATATGAAATA [XGTACX_site987]	8.56 ± 0.46
TTTTTTTTTTTTTTTTGTACACATAATATGAATAAT [XGTACX_site2661]	8.57 ± 0.32
CATATACGCAAACACACACACATATATATATATATA [CACACA_site501]	10.3 ± 0.27

Sequence	gcPBM binding intensity (ln)
AATTAACCGAAACACACACACATATATATATATATA [CACACA_site3963]	10.24 ± 0.064
AAGGATATAACATACACACACACACCGATATATATA [CACACA_site6136]	10 ± 0.29
TATGTGCCAAAACACACACACATATATATATATATA [CACACA_site469]	10.2 ± 0.2
AAAAATATTTTGGTTTGTACATATATTTTTACAATA [XGTACX_site8691]	8.61 ± 0.34
ATAAATTAACATTAAAGTACATTTTAATAAATATTA [XGTACX_site3647]	8.31 ± 0.52
GAATAAAAATTTTAATGTACATATTTTTTATTTATA [XGTACX_site8935]	8.41 ± 0.49
TATATACACGCACATACACACAAATAAAAAAACACC [CACACA_site7578]	9.67 ± 0.31
AAAATACACAGACACACACACATATAAATAAATATT [CACACA_site7871]	9.79 ± 0.19
TCAAAGCACCCATACACACACATATATATATATATA [CACACA_site4317]	10.2 ± 0.18
AAAAAAATTAAACATGAAGAATAAGGAACAAAAAAA [CACACA_negctrl_site1607]	8.78 ± 0.55
TTAAAAAAAAAACACACACACATACCCATATATATA [CACACA_site5768]	9.825 ± 0.021
CACAGACACGGACACACACACACACCGATATATATA [CACACA_site4353]	9.88 ± 0.24
AAGACTGCACTTTAAGCACACAAATATATTTTTTTT [CACACA_site8337]	8.86 ± 0.38
ACATATATATAATATATATTTTTCGTGTGGTGTCAC [CACACA_negctrl_site543]	8.84 ± 0.42
AAAGAATACATATATTGTACATATATATATACCGTT [XGTACX_site6250]	9.02 ± 0.45
GGAAATTAACAGAACACAATGTAACAATTTCTAACA [CACACA_negctrl_site1250]	8.85 ± 0.4
AAAATAACGAGTCAAACACACATATTTATATTTATA [CACACA_site7050]	8.95 ± 0.45
AATACATACAGACACACACACACATATAAATAAATA [CACACA_site7642]	10.1 ± 0.38
CAGATAAATAAACACACACACACATATATATATATA [CACACA_site9311]	10.16 ± 0.078
AGGATACACGGACACACACACATATAGATTTATATA [CACACA_site6552]	9.78 ± 0.51
